Results: PubChem BioAssay AID1159580 (chemical genetic matrix, 2015)
The whole screen tested about 5,500 compounds, of which about 2,000 (36%) were called active. Not shown: some 18% with an inconclusive outcome. Rule as the data show it: active = normalized growth mostly below about 0.91 (no sharp cut-off); inconclusive = no clear call, values can overlap the other calls; inactive = mostly above about 0.92. The list shows a part of the results.

Experiment: chemical genetic growth profiling, strain panel (AID 1159580);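 also: tested at 20 µM; growth read once vehicle control cultures reached saturation at 30 °C; 1 = growth at the plate median or of vehicle wells; lower values mean less growth of the strain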
Details: growth OD

Measured: normalized growth

CC(=O)Nc1ccc(OC(=O)c2ccccc2O)cc1
inactive: S. cerevisiae deletion strains, locus YJR066W, strain TOR1, stronger effect = lower value 0.929 | S. cerevisiae deletion strains, locus YKL068W, stronger effect = lower value 0.96 | S. cerevisiae deletion strains, locus YKL085W, strain MDH1 (second series), stronger effect = lower value 0.95 | S. cerevisiae deletion strains, locus YKL085W, strain MDH1, stronger effect = lower value 0.95 | S. cerevisiae deletion strains, locus YKL160W, strain elf1, stronger effect = lower value 0.978 | S. cerevisiae deletion strains, locus YKL190W, strain CNB1, stronger effect = lower value 0.987 | S. cerevisiae deletion strains, locus YKR026C, strain gcn3, stronger effect = lower value 0.965 | S. cerevisiae deletion strains, locus YKR091W, strain srl3, stronger effect = lower value 0.962 | S. cerevisiae deletion strains, locus YLL001W, strain dnm1, stronger effect = lower value 0.96 | S. cerevisiae deletion strains, locus YLL026W, stronger effect = lower value 0.978 | S. cerevisiae deletion strains, locus YLL041C, strain sdh2, stronger effect = lower value 0.995 | S. cerevisiae deletion strains, locus YLR027C, strain aat2, stronger effect = lower value 0.992 | S. cerevisiae deletion strains, locus YLR039C, strain RIC1, stronger effect = lower value 0.676 | S. cerevisiae deletion strains, locus YLR058C, strain SHM2, stronger effect = lower value 0.941 | S. cerevisiae deletion strains, locus YLR102C, strain apc9, stronger effect = lower value 0.943 | S. cerevisiae deletion strains, locus YLR113W, strain HOG1, stronger effect = lower value 0.901 | S. cerevisiae deletion strains, locus YLR258W, strain gsy2, stronger effect = lower value 0.918 | S. cerevisiae deletion strains, locus YLR262C, strain YPT6 (second series), stronger effect = lower value 0.972 | S. cerevisiae deletion strains, locus YLR262C, strain YPT6, stronger effect = lower value 0.733 | S. cerevisiae deletion strains, locus YLR268W, strain sec22, stronger effect = lower value 0.894 | S. cerevisiae deletion strains, locus YLR330W, strain CHS5, stronger effect = lower value 0.959 | S. cerevisiae deletion strains, locus YLR342W, strain FKS1 (second series), stronger effect = lower value 0.938 | S. cerevisiae deletion strains, locus YLR342W, strain FKS1, stronger effect = lower value 1.01 | S. cerevisiae deletion strains, locus YLR357W, strain rsc2, stronger effect = lower value 0.929 | S. cerevisiae deletion strains, locus YLR370C, strain arc18, stronger effect = lower value 0.934 | S. cerevisiae deletion strains, locus YLR371W, strain rom2, stronger effect = lower value 0.952 | S. cerevisiae deletion strains, locus YLR384C, strain iki3, stronger effect = lower value 1 | S. cerevisiae deletion strains, locus YML016C, strain PPZ1, stronger effect = lower value 0.977 | S. cerevisiae deletion strains, locus YML120C, strain ndi1, stronger effect = lower value 0.951 | S. cerevisiae deletion strains, locus YML124C, strain tub3, stronger effect = lower value 0.955 | S. cerevisiae deletion strains, locus YMR058W, strain fet3, stronger effect = lower value 0.939 | S. cerevisiae deletion strains, locus YMR078C, strain ctf18, stronger effect = lower value 0.935 | S. cerevisiae deletion strains, locus YMR125W, strain sto1, stronger effect = lower value 0.982 | S. cerevisiae deletion strains, locus YMR129W, stronger effect = lower value 0.989 | S. cerevisiae deletion strains, locus YMR205C, strain PFK2, stronger effect = lower value 0.967 | S. cerevisiae deletion strains, locus YMR223W, strain ubp8, stronger effect = lower value 0.938 | S. cerevisiae deletion strains, locus YMR231W, strain pep5, stronger effect = lower value 1.01 | S. cerevisiae deletion strains, locus YMR307W, strain GAS1, stronger effect = lower value 0.707 | S. cerevisiae deletion strains, locus YNL067W, strain RPL9B, stronger effect = lower value 0.897 | S. cerevisiae deletion strains, locus YNL153C, strain GIM3, stronger effect = lower value 0.936 | S. cerevisiae deletion strains, locus YNL183C, strain NPR1, stronger effect = lower value 0.858 | S. cerevisiae deletion strains, locus YNL209W, strain ssb2, stronger effect = lower value 0.95 | S. cerevisiae deletion strains, locus YNL250W, strain rad50, stronger effect = lower value 0.978 | S. cerevisiae deletion strains, locus YNL271C, strain bni1, stronger effect = lower value 0.955 | S. cerevisiae deletion strains, locus YNL298W, strain CLA4, stronger effect = lower value 0.925 | S. cerevisiae deletion strains, locus YNR049C, strain mso1, stronger effect = lower value 0.964 | S. cerevisiae deletion strains, locus YNR052C, strain pop2, stronger effect = lower value 0.98 | S. cerevisiae deletion strains, locus YOL012C, strain htz1 0.544 | S. cerevisiae deletion strains, locus YOL147C, strain pex11, stronger effect = lower value 0.943 | S. cerevisiae deletion strains, locus YOR001W, strain rrp6, stronger effect = lower value 0.962 | S. cerevisiae deletion strains, locus YOR061W, strain CKA2, stronger effect = lower value 0.967 | S. cerevisiae deletion strains, locus YOR069W, strain VPS5, stronger effect = lower value 0.985 | S. cerevisiae deletion strains, locus YOR070C, strain gyp1, stronger effect = lower value 0.932 | S. cerevisiae deletion strains, locus YOR080W, strain dia2, stronger effect = lower value 1.02 | S. cerevisiae deletion strains, locus YOR083W, strain WHI5, stronger effect = lower value 0.928 | S. cerevisiae deletion strains, locus YOR106W, strain vam3, stronger effect = lower value 0.954 | S. cerevisiae deletion strains, locus YOR136W, strain idh2, stronger effect = lower value 0.948 | S. cerevisiae deletion strains, locus YOR144C, strain elg1, stronger effect = lower value 0.947 | S. cerevisiae deletion strains, locus YOR231W, strain MKK1, stronger effect = lower value 0.909 | S. cerevisiae deletion strains, locus YOR265W, strain rbl2, stronger effect = lower value 0.987 | S. cerevisiae deletion strains, locus YOR316C, strain cot1, stronger effect = lower value 0.947 | S. cerevisiae deletion strains, locus YPL051W, strain arl3, stronger effect = lower value 0.957 | S. cerevisiae deletion strains, locus YPL106C, strain sse1, stronger effect = lower value 0.926 | S. cerevisiae deletion strains, locus YPL240C, strain hsp82, stronger effect = lower value 0.973 | S. cerevisiae deletion strains, locus YPL241C, strain CIN2, stronger effect = lower value 0.977 | S. cerevisiae deletion strains, locus YPL256C, strain CLN2, stronger effect = lower value 0.881 | S. cerevisiae deletion strains, locus YPR119W, strain clb2, stronger effect = lower value 0.941 | S. cerevisiae deletion strains, locus YPR141C, strain kar3, stronger effect = lower value 0.967 | S. cerevisiae deletion strains, locus YPR163C, strain tif3, stronger effect = lower value 0.931 | S. cerevisiae deletion strains, locus YPR167C, strain met16, stronger effect = lower value 0.94 | S. cerevisiae deletion strains, strain wtn01, stronger effect = lower value 0.915 | S. cerevisiae strains, strain wild type, stronger effect = lower value 0.952
active: S. cerevisiae deletion strains, locus YJR075W, strain HOC1, stronger effect = lower value 0.85 | S. cerevisiae deletion strains, locus YKL009W, strain mrt4, stronger effect = lower value 0.848 | S. cerevisiae deletion strains, locus YKR001C, strain vps1, stronger effect = lower value 0.794 | S. cerevisiae deletion strains, locus YLR221C, strain rsa3, stronger effect = lower value 0.871 | S. cerevisiae deletion strains, locus YLR320W, strain mms22, stronger effect = lower value 0.832 | S. cerevisiae deletion strains, locus YLR418C, strain cdc73, stronger effect = lower value 0.682 | S. cerevisiae deletion strains, locus YML032C, strain rad52, stronger effect = lower value 0.897 | S. cerevisiae deletion strains, locus YNL071W, strain lat1, stronger effect = lower value 0.809 | S. cerevisiae deletion strains, locus YNL233W, strain BNI4, stronger effect = lower value 0.832 | S. cerevisiae deletion strains, locus YNL248C, strain rpa49, stronger effect = lower value 0.862 | S. cerevisiae deletion strains, locus YNL307C, strain MCK1, stronger effect = lower value 0.576 | S. cerevisiae deletion strains, locus YNL322C, strain KRE1 (second series), stronger effect = lower value 0.888 | S. cerevisiae deletion strains, locus YOL006C, strain TOP1, stronger effect = lower value 0.463 | S. cerevisiae deletion strains, locus YOR184W, strain ser1, stronger effect = lower value 0.756 | S. cerevisiae deletion strains, locus YOR270C, strain vph1, stronger effect = lower value 0.635 | S. cerevisiae deletion strains, locus YOR290C, strain snf2, stronger effect = lower value 0.857 | S. cerevisiae deletion strains, locus YPL078C, strain atp4, stronger effect = lower value 0.83
